Only some compounds are listed: those with a hit (about 5.3% of all), similar ones and a draw of the others.
VACV mCherry inh: vaccinia inhibition (mCherry reporter). Vaccinia virus mCherry reporter infection, fluorescence. Potency, µM (titrated, usually from 36.5 µM), most hits filed as inhibitors. 0.63% of 310,000 active; calls by dose curve; tested in A549 cells; note: nearly all actives have a fitted effect of over 35% in size
HCV inh: blocks hepatitis C virus; 3.4% of 340,000 active; Potency, µM (titrated, usually from 41.8 µM), actives largely listed as inhibitors; Huh7.5.1 HCVcc-Cre infection, luciferase reporter, 44 h; active = well fitted inhibition curve with a large enough effect; inconclusive = small, poorly fitted or top-dose-only effect, or another doubt; inactive = no such curve, though single readings can be large or run the other way
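1,000 cells/well; 4 h culture; + compound; + HCVcc-Cre (~0.5 moi); 44 h; luciferase substrate, RT 15 min; read 15 sec.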
Marburg entry inh: inhibitors of Marburg virus binding or cell entry; Potency, µM (top dose mostly 37.8 µM), usual class: inhibitors; Marburg virus pseudotyped entry inhibition, cell reporter; 1.8% of 300,000 active; calls by dose curve; tested in HEK293 cells
Vaccinia Venus: vaccinia inhibition (Venus reporter) | Potency, µM (series often up to 36.5 µM), actives largely listed as inhibitors | Vaccinia virus Venus reporter expression, fluorescence | AID 720580 | 0.46% of 330,000 active; calls by dose curve; tested in A549 cells; note: nearly all actives have a fitted effect of over 30% in size
FMDV inh: foot and mouth disease virus antiviral activity; Potency, µM (highest dose often 57.9 µM), usual class: inhibitors; FMDV antiviral cell-based qHTS; 1.2% of 410,000 active; calls by dose curve; tested in HEK293T cells; note: read-out not given here; nearly all actives have a fitted effect of over 45% in size
LASV entry inh: inhibitors of Lassa virus binding or cell entry. Lassa virus pseudotype entry inhibition, cell reporter. Potency, µM (titrated, usually from 37.9 µM), actives largely listed as inhibitors. 1.2% of 300,000 active. AID 540256; calls by dose curve; tested in HEK293 cells; note: nearly all actives have a fitted effect of over 50% in size
Of the large screens only hits and unclear results are named; the others gave an inactive call; ! = a repeat was not active.

COc1ccc(-c2cc3nc(-c4ccccc4)cc(N4CCN(C(=O)c5ccoc5)CC4)n3n2)cc1	FMDV inh inconclusive (no result: HCV inh, Marburg entry inh, LASV entry inh)
CCNC(=O)CSc1nnc(-c2cccc(S(=O)(=O)N(CC)CC)c2)n1CCc1ccccc1	none (no result: VACV mCherry inh, Vaccinia Venus)
COc1ccc2c(c1)-c1nc(-n3ncc(C(=O)NCc4cccnc4)c3C3CC3)ncc1CC2	VACV mCherry inh inconclusive, FMDV inh inconclusive (no result: HCV inh, Marburg entry inh, LASV entry inh)
Cc1ccc(NS(=O)(=O)c2ccc(C(=O)N3CCN(c4ccccn4)CC3)cc2)cc1	HCV inh inconclusive, FMDV inh 18µM (no result: VACV mCherry inh)
Cc1ccc(NC(=O)c2ccc(CNS(=O)(=O)c3ccc4c(c3)C(C)(C)C(=O)N4C)cc2)cc1	FMDV inh inconclusive (no result: HCV inh, Marburg entry inh)
Cc1ccc(C(=O)[C@H]2[C@H](c3cccs3)NC(=O)N[C@]2(O)C(F)(F)F)cc1	none (no result: VACV mCherry inh, HCV inh, Vaccinia Venus, FMDV inh, LASV entry inh)
CC1(C2CCN(Cc3c[nH]c4ccccc34)CC2)NC(=O)N(CCN2CCOCC2)C1=O (centres undefined)	none (no result: HCV inh, Marburg entry inh, LASV entry inh)
C=C1C(=O)O[C@@H]2C[C@@H](C)[C@@H]3C=CC(=O)[C@@]3(C)[C@@H](OC(=O)CC(=O)O[C@H]3[C@@H]4C(=C)C(=O)O[C@@H]4C[C@@H](C)[C@@H]4C=CC(=O)[C@]43C)[C@H]12	VACV mCherry inh inconclusive, HCV inh 1.1µM, Vaccinia Venus 2.5µM, FMDV inh inconclusive (no result: Marburg entry inh, LASV entry inh)
O=C(Nc1ccc2nc(-c3ccco3)c(-c3ccco3)nc2c1)N1CCN(c2ccccn2)CC1	HCV inh 7.9µM, Marburg entry inh inconclusive, FMDV inh inconclusive
Oc1ccc(Cl)c2cccnc12	VACV mCherry inh inconclusive, HCV inh inconclusive
COC(=O)C[C@H]1C[C@H]2c3cc(NS(=O)(=O)c4ccc(OC)cc4)ccc3O[C@H]2[C@H](CO)O1	none (no result: HCV inh, Marburg entry inh, LASV entry inh)
CCCSc1ncc(Cl)c(C(=O)Nc2ccc(S(=O)(=O)N3CCCC(C)C3)cc2)n1 (centres undefined)	none (no result: HCV inh)
CCN(CCNC(=O)CS(=O)(=O)Cc1nc(-c2cccc(OC)c2)oc1C)c1ccccc1	HCV inh 22µM (no result: VACV mCherry inh, Vaccinia Venus)
COc1cc(OC)c(NC(=O)CCc2c(C)nc3c4c(C)cc(C)nc4nn3c2C)cc1Cl	none (no result: HCV inh)
OC1CCCN(c2c3c(nc4cc(-c5cccc(Cl)c5)nn24)CCC3)C1 (centres undefined)	HCV inh inconclusive, Marburg entry inh inconclusive (no result: FMDV inh)
COc1cc(/C=N/N2C(=O)C3C4c5ccccc5C(c5ccccc54)C3C2=O)ccc1O (centres undefined)	Marburg entry inh inconclusive, LASV entry inh 13µM
CN(C)CC[C@@H](c1ccc(Br)cc1)c1ccccn1	HCV inh inconclusive, Marburg entry inh 8.9µM!, LASV entry inh inconclusive
O=C(Nc1ccccc1)c1cccc(-c2nnc(-c3ccccc3)o2)c1	none (no result: VACV mCherry inh)
CCN1C(=O)NC(c2cccc(C(F)(F)F)c2)C(C(C)=O)=C1C (centres undefined)	LASV entry inh inconclusive (no result: VACV mCherry inh, HCV inh, Vaccinia Venus, FMDV inh)
O=C(O)c1ccc(N/N=C/c2ccc(OC(=O)c3ccccc3Cl)cc2)cc1	Marburg entry inh inconclusive, FMDV inh 13µM, LASV entry inh 0.71µM
COc1ccc2[nH]cc(CCNc3ncncc3-c3ccccc3C(F)(F)F)c2c1	none (no result: VACV mCherry inh, HCV inh, Marburg entry inh, Vaccinia Venus, LASV entry inh)
COc1cccc(NC(=O)COC(=O)c2cc(S(=O)(=O)N3CCOCC3)ccc2C)c1	Marburg entry inh 18µM
Cc1ccc(NS(=O)(=O)c2ccc3c(c2)CC(C)N3C(=O)C2CCC2)cc1Cl (centres undefined)	none (no result: HCV inh, Marburg entry inh)
C#CCCCON=C1C[C@@H](O)[C@H](O)[C@H]2[C@@H]3C(=O)N(C4CCCCC4)C(=O)[C@@H]3CC[C@@H]12	none (no result: VACV mCherry inh, HCV inh, Vaccinia Venus, FMDV inh, LASV entry inh)
COc1ccc(Cn2ccc3nc(C)c(C(=O)N4CCN(c5ccccc5F)CC4)cc3c2=O)cc1	LASV entry inh inconclusive (no result: HCV inh, Marburg entry inh)
C=CC[C@@H](CC(=O)N[C@@H](CO)Cc1ccccc1)C(=O)N[C@@H](COC(=O)[C@@H](CC=C)CC(=O)OC(C)(C)C)Cc1c[nH]c2ccccc12	HCV inh inconclusive, Vaccinia Venus inconclusive (no result: Marburg entry inh, LASV entry inh)
CC1CCc2c(C(=O)OCC(=O)Nc3cccc(S(=O)(=O)N4CCCCCC4)c3)csc2C1 (centres undefined)	HCV inh 7.1µM, Marburg entry inh inconclusive
COc1cnc(-c2ccccc2)nc1Sc1ccccc1	HCV inh 13µM, Marburg entry inh inconclusive
CN1CCc2c(sc(NC(=O)c3cc(Cl)sc3Cl)c2C(N)=O)C1	VACV mCherry inh inconclusive, HCV inh 13µM (no result: Marburg entry inh, LASV entry inh)
C[C@@H]1CN([C@H](C)CO)C(=O)CCCn2cc(nn2)CO[C@H]1CN(C)S(=O)(=O)c1cccc(C#N)c1	none (no result: HCV inh, Marburg entry inh, LASV entry inh)
CNC(=O)C1CC(=O)N(c2ccc(OCC(=O)Nc3ccccc3)cc2)C1 (centres undefined)	none
O=C1CC(c2ccc(F)cc2)Cc2nc(N3CCN(c4ccccc4)CC3)ncc21 (centres undefined)	FMDV inh inconclusive (no result: VACV mCherry inh)
CCCCn1c(=O)[nH]c(=O)c2c1nc(-c1ccc(OC)c(Br)c1)n2CC(C)C	VACV mCherry inh inconclusive, HCV inh 10µM, Marburg entry inh inconclusive, Vaccinia Venus inconclusive, LASV entry inh inconclusive
COc1ccc(/C=C/CN2CCCC(C(=O)c3ccc(OC)c(F)c3)C2)cc1 (centres undefined)	HCV inh inconclusive, Marburg entry inh 10µM, FMDV inh inconclusive (no result: LASV entry inh)
CCCCCCCCCCCCCCCCn1cc[n+](C)c1	VACV mCherry inh inconclusive, HCV inh 5.6µM, Marburg entry inh inconclusive, Vaccinia Venus inconclusive, FMDV inh 32µM
CCC(=NCCC(c1ccccc1)c1ccccc1)c1c(O)n(C)c(=O)n(C)c1=O	Marburg entry inh inconclusive, FMDV inh inconclusive, LASV entry inh inconclusive
CCSc1nnc(-c2cccc(S(=O)(=O)N(CC)CC)c2)n1Cc1ccccc1	Marburg entry inh 15µM, FMDV inh inconclusive, LASV entry inh 23µM (no result: VACV mCherry inh, Vaccinia Venus)
CCC1(C2CCN(C(=O)c3ccccc3Cl)CC2)NC(=O)N(CCc2scnc2C)C1=O (centres undefined)	none (no result: HCV inh, Marburg entry inh, LASV entry inh)
Cn1nc(C(F)(F)F)c2cc(NC(=O)OCc3ccc(F)cc3)sc21	VACV mCherry inh inconclusive, HCV inh 10µM, FMDV inh inconclusive
Fc1ccc(/C=C2\CCCC3=C2Nc2ncnn2C3c2ccc(F)cc2)cc1 (centres undefined)	VACV mCherry inh inconclusive, HCV inh inconclusive, Marburg entry inh inconclusive, Vaccinia Venus 17.8µM, FMDV inh inconclusive, LASV entry inh inconclusive
O=[N+]([O-])c1ccc(Oc2ccc(S(=O)(=O)N3CCOCC3)cc2)cc1	VACV mCherry inh inconclusive, HCV inh 11µM, Marburg entry inh inconclusive, LASV entry inh inconclusive
Cc1ccc(S(=O)(=O)N2CCOCC2)cc1C(=O)OC(C)C(=O)c1ccccc1 (centres undefined)	VACV mCherry inh inconclusive, HCV inh 3.5µM
CCCC(O)c1nc2ccccc2n1CCCOc1ccc(Cl)cc1 (centres undefined)	FMDV inh 20µM (no result: HCV inh)
Cc1ncc([N+](=O)[O-])n1CCO	none
O=C(C1=NC2=C(CCCC2)CC1)C1CCCCN1 (centres undefined)	none (no result: VACV mCherry inh, HCV inh, Vaccinia Venus, FMDV inh, LASV entry inh)
O=C(c1ccco1)N1CCN(c2nc(C3CC3)nc3c2nnn3Cc2ccccc2Cl)CC1	VACV mCherry inh inconclusive, HCV inh inconclusive, Marburg entry inh inconclusive, Vaccinia Venus inconclusive, FMDV inh 35µM, LASV entry inh inconclusive
NC(=O)N/N=C/c1cn(-c2ccccc2)nc1-c1cccs1	HCV inh inconclusive
O=C(c1cccs1)N1CCCC(N2CCN(c3ccc(F)cc3)CC2)C1 (centres undefined)	none
